ELG1 genotox – inducers of genotoxicity in HEK293T ELG1-luciferase cells; HEK293T ELG1-luciferase reporter, luminescence, 16 h; Potency, µM (titrated, usually from 46 µM), for inactives: at the highest dose activity change, positive = activation, usual class: activators; 330,000 tested, 1.3% active; AID 504466; note: % of control where 0% means no effect; nearly all actives have a fitted effect of over 60% in size
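Quantitative HTS format in 1536-well plates. HEK293T ELG1-luciferase reporter cells receive test compound and are incubated 16 hr at 37 °C, 5% CO2; ONE-Glo added, 30 min room temperature, then luminescence read.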
Luc counter – Kinase-Glo luciferase inhibition (counter-screen). Q27757. Kinase-Glo luciferase, ATP luminescence, 8 min. Potency, µM (highest dose often 38.3 µM), for the others: top-dose activity change, negative = inhibition, actives largely listed as inhibitors. 200,000 tested, 0.28% active. AID 1379; note: % is set by controls: 0 for no effect and ±100 for the full control effect; nearly all actives have a fitted effect of over 60% in size
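Substrate mix (final 50 mM imidazole pH 7.2, 50 mM KCl, 7 mM MgCl2, 10 uM ATP, 0.01% Tween 20, 0.05% BSA) plus pin-tool compound, then Kinase-Glo detection mix; 8 min ambient, luminescence read.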
SMN2 splice up – enhancers of SMN2 splice variant expression; HEK293 SMN2-luciferase splicing reporter, luminescence, 30-36 h; Potency, µM (top dose mostly 46.1 µM), for inactives: top-dose activity change, positive = activation, actives largely listed as activators; 210,000 tested, 2.8% active; note: % of control where 0% means no effect; nearly all actives have a fitted effect of over 55% in size
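HEK293 cells carry an SMN2 minigene-luciferase reporter in which exon 7 inclusion puts luciferase in frame. Cells were seeded at 2000 cells/well, attached for 10-12 hours, then exposed to compounds for 30-36 hours at 37C before ONE-Glo luminescence.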
FLuc counter – inhibits or activates purified firefly luciferase, miR-21 counter-screen | 360,000 tested, 6.9% active | Potency, µM (top dose mostly 57.5 µM), for the others: top-dose activity change, negative = inhibition, hits mostly inhibitors | purified FLuc, Km substrates, luminescence inhibition | AID 588342;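 note: plate controls were vehicle for no effect and reference inhibitor for full effect; nearly all actives have a fitted effect of over 55% in size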
Target sequence (P08659 whole entry, looked up): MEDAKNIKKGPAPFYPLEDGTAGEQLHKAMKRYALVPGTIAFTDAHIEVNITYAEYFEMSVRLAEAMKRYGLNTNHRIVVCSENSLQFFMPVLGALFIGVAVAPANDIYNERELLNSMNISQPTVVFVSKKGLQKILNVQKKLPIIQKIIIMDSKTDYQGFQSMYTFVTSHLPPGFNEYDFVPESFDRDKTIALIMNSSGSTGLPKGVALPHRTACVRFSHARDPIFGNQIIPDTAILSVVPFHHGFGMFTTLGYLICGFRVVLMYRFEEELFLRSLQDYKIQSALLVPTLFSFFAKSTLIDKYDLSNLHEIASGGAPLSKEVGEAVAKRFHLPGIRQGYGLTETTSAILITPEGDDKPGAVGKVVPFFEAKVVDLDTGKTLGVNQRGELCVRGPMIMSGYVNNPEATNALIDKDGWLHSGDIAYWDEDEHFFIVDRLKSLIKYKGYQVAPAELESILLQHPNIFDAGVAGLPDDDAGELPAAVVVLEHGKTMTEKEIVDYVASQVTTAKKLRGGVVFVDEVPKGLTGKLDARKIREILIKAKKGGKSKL
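Purified P. pyralis luciferase, 10 nM final, with Km-level 10 uM D-luciferin and 10 uM ATP in 50 mM Tris acetate pH 7.5, 10 mM Mg acetate, 0.01% Tween-20, 0.05% BSA; 6-point qHTS titration about 60 µM downward; luminescence read.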
NPC1 promoter act – activators of NPC1 promoter; 320,000 tested, 2.4% active; Potency, µM (highest dose often 9.22 µM), for inactives: at the highest dose activation, most hits filed as activators; AID 485313; Huh7 NPC1 promoter luciferase reporter, 24 h; note: % of control where 0% means no effect; nearly all actives have a fitted effect of over 60% in size
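Quantitative HTS used a cell-based reporter: Huh7 cells stably bearing the NPC1 promoter upstream of luciferase were treated with compounds for 24 h, and promoter activation was read as luminescence.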
Rab9 promoter act – activators of Rab9 promoter; Huh7 Rab9 promoter-luciferase reporter, luminescence, 24 h; Potency, µM (titrated, usually from 9.22 µM), for the others: top-dose activation, negative = inhibition, actives largely listed as activators; 320,000 tested, 2.8% active; AID 485297; note: % of control where 0% means no effect; nearly all actives have a fitted effect of over 60% in size
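Quantitative HTS format; Huh7 Rab9-luciferase reporter cells (1500/well) receive compound 2 h post-plating, incubate 24 h at 37 °C, then get luciferase reagent for 10 min before luminescence reading.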
Active calls of the source: *; ? = inconclusive; nt = not tested or not shown; [ ] = remark or other dose. Shown are actives, neighbours in structure and some others; about 7.3% of the full set was active somewhere. Calls come from the whole dose curve; as a rule, active = well fitted curve in the direction sought with a large enough effect; inconclusive = small, poorly fitted or top-dose-only effect, or another doubt; inactive = no such curve, though single readings can be large; an effect the other way counts as inactive or inconclusive. Potency is the fitted concentration of half-maximal effect.

SMILES	ELG1 genotox	Luc counter	SMN2 splice up	FLuc counter	NPC1 promoter act	Rab9 promoter act
CCc1ccc(C(=O)/C=C/c2ccc([N+](=O)[O-])o2)cc1	?	-9%	-92%	11µM*	-11%	-29%
CCc1ccc(OCc2ccc(C(=O)OC)o2)cc1	?	nt	nt	17µM*	?	?
CCc1cc(C(=O)c2ccc(OC)cc2)c(N)s1	1%	nt	nt	-2%	-6%	-1%
Cc1ccc(NC(=O)CSc2nc(N)c3cc4c(nc3n2)CCCC4)cc1	1%	-8%	4%	2.1µM*	17%	15%
Cc1noc(-c2ccc(N3CCCCC3)c([N+](=O)[O-])c2)n1	nt	nt	nt	5%	nt	nt
Nc1ncc(Br)cc1N=Cc1ccccc1	?	-2%	13µM*	3.4µM*	21%	3.5µM*
O=C(CSc1nccn1-c1ncc(C(F)(F)F)cc1Cl)c1ccc(Cl)cc1	33%	0%	7%	?	4µM*	3.5µM*
COc1cc(/C=N/NC(=O)c2ccc(-c3ccccc3)cc2)cc(OC)c1OC	-7%	0%	19%	11µM*	9%	13%
O=C(/C=C/Nc1ccc([N+](=O)[O-])cc1)c1ccc(Br)cc1	?	1%	23%	-3%	24%	?
Cc1ccc(-n2ncc(C(=O)NCCN3CCCC3)c2C2CCN(C(=O)OC(C)(C)C)CC2)cc1C	nt	nt	nt	-1%	nt	nt
Cc1nc(Nc2ccc(S(N)(=O)=O)cc2)sc1-c1ccccc1	17%	nt	nt	21µM*	28%	17%
CCOCCCN(Cc1ccco1)S(=O)(=O)c1cc2c(cc1Cl)NC(=O)CO2	nt	nt	nt	-12%	nt	nt
CCCCC/C=C\C[C@@H](O)/C=C/C=C\C/C=C\CCCC(=O)O	nt	-1%	-6%	nt	nt	nt
Cc1ccc(C(=O)Nc2nc(=O)n(C(=O)c3ccccc3C)s2)cc1	17%	5%	20%	15µM*	15%	?
CCOc1ccc(NC(=O)c2oc3ccccc3c2NC(=O)C(C)Oc2ccccc2)cc1 (configuration not stated)	nt	nt	-5%	-2%	nt	nt
O=C(Nc1cccc(Cl)c1)N1N=CCC1c1ccccc1 (configuration not stated)	-3%	nt	nt	-3%	1%	-1%
Clc1ccc(-c2nc3cc(CN4CCCCC4)ccc3o2)cc1	?	nt	nt	11µM*	1.8µM*	2.8µM*
O=C(CSCCO)Nc1ccc(C2CCCCC2)cc1	?	0%	-12%	12µM*	-5%	-6%
CN(C)c1ccc(C2Nc3ccccc3C(=O)N2CCCN2CCOCC2)cc1 (configuration not stated)	12%	nt	nt	4.8µM*	7%	19%
COc1ccc2c(c1)c1c(c(=O)n(-c3ccc(OC)c(OC)c3)c(=O)n1Cc1ccccc1C)n2C	nt	nt	nt	0%	nt	nt
Cc1ccc(NC(=O)c2cc(C)n(-c3cccc(C)c3)c2C)cc1	?	0%	27%	1.5µM*	15%	?
CC(C)c1ccc(NC(=O)COC(=O)CSc2nnc(N)s2)cc1	0%	-1%	2%	15µM*	0%	3%
CSc1nsc(SCC(=O)Nc2ccc(NC(C)=O)cc2)n1	3%	nt	nt	-10%	2%	-4%
COc1ccc(NC(=O)c2cc3ccccc3o2)cc1OC	?	nt	nt	15µM*	7%	?
C#CCNC(=O)/C=C/c1ccc(OC)cc1	?	-15%	14µM*	21µM*	28%	?
SMILES	ELG1 genotox	Luc counter	SMN2 splice up	FLuc counter	NPC1 promoter act	Rab9 promoter act
O=C(COC(=O)c1cccc(-n2cnnn2)c1)c1ccc(Br)cc1	?	nt	nt	6.7µM*	?	?
Cc1cccc(NS(=O)(=O)c2ccc(C3CCCCC3)cc2)c1	-10%	-1%	-38%	6%	-5%	-2%
COc1cc(C)ccc1OCc1cc(C(=O)N2CCN(C3CCCCC3)CC2)no1	?	nt	nt	17µM*	?	?
N#C/C(=C\Nc1ccccn1)C(=O)C1CC1	nt	-1%[7.66 µM]	-7%[9.22 µM]	nt	nt	nt
O=C(Nc1ccc(NC(=O)c2cccs2)cc1)c1ccc(Br)o1	?	-7%	3%	0%	9%	28%
COc1ccc2c(c1)c1c(c(=O)n(Cc3ccccc3)c(=O)n1CC(=O)Nc1ccccc1F)n2C	nt	nt	nt	-3%	nt	nt
COc1ccc(Nc2nc(C)c(-c3ccccc3)s2)cc1	?	0%	?	7.6µM*	?	4µM*
Cc1nn2c(COc3ccc(NC(=O)c4ccccc4Cl)cc3)nnc2c2ccccc12	-5%	-3%	19%	6µM*	-3%	2%
CSc1ccccc1C(=O)Nc1nc2ccccc2[nH]1	?	-3%	14µM*	?	3.2µM*	4.5µM*
O=C(NCCC1=CCCCC1)c1cnsn1	16µM*	-1%	26%	?	27%	?
COc1ccccc1-c1ccc(/C=C2\C=CC(=O)O2)o1	12%	nt	nt	7.6µM*	-1%	-9%
COc1cccc(CN2C(=O)c3ccccc3Sc3ccc(C(=O)NCCc4ccc(C)cc4)cc32)c1	nt	nt	-5%	5%	nt	nt
N#C/C(=C\c1ccc(Cl)cc1)c1nc2ccccc2o1	6%	0%	-8%	?	1%	0%
Cc1cc2nn(-c3ccccc3)nc2cc1NC(=O)c1cccc2c(Cl)cccc12	nt	nt	8%	-9%	nt	nt
CCOC(=O)c1cc(OC(=O)c2ccc(C)cc2)n(-c2ccccc2)n1	nt	nt	12%	0%	nt	nt
CCCCc1nc2c(c3c1C[C@H](C)OC3)CN(S(=O)(=O)c1ccc(Cl)c3nonc13)CC2	nt	-7%[7.66 µM]	-10%[9.22 µM]	nt	nt	nt
CNC(=O)c1sc2nc(-c3ccc(OC)cc3)cn2c1C	2.1µM*	4%	nt	3.4µM*	1.6µM*	0.89µM*
Fc1ccccc1NC(=S)NCCc1ccc(Cl)cc1	?	nt	nt	19µM*	?	?
O=C(/C=C/c1ccc(F)cc1)c1cc(Br)ccc1O	8%	nt	nt	?	12%	10%
COc1ccc(C2c3c(n(C)c4ccccc34)C(=O)N2CC(=O)Nc2cccc(Cl)c2C)cc1 (configuration not stated)	nt	nt	nt	3%	nt	nt
O=C1C(C=NC2CC2)=C(O)c2ccccc21	?	-4%	20%	?	26%	4%
Cc1ccc(N2CCN(C(=O)c3c4c(nc5ccccc35)C(=O)N(C3CCCCC3)C4)CC2)c(C)c1	nt	nt	nt	6%	nt	nt
Cc1nn(-c2nc3ccccc3s2)c(N)c1Sc1ccc(F)cc1	?	-7%	1%	?	3.2µM*	1.1µM*
CCC(=O)c1ccc(N2CCCC2)c(F)c1	12%	1%	12%	17µM*	9%	29%
Nc1nnc(SCC(=O)Nc2cccc(S(=O)(=O)N3CCCCC3)c2)s1	-2%	nt	nt	-17%	1%	-5%
CCn1cc(/C=N/NC(=O)c2cc3c(ccc4ccccc43)o2)c2ccccc21	-1%	4%	17%	?	-3%	4%
COc1ccc(NC(=O)CCSc2ccc(C)cc2)cc1	0%	-1%	-5%	3%	-1%	-5%
